Source: PubChem
ELG1 genotox – inducers of genotoxicity in HEK293T ELG1-luciferase cells | Potency, µM (top dose mostly 46 µM), without a hit: at the top dose activity change, positive = activation, most hits filed as activators | HEK293T ELG1-luciferase reporter, luminescence, 16 h | 330,000 compounds, 1.3% hits; further: % of control where 0% means no effect; nearly all actives have a fitted effect of over 60% in size
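After overnight (16 hr) compound treatment at 37 °C, ELG1-luciferase HEK293T cells were lysed with ONE-Glo; luminescence quantified 30 min later at room temperature.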
SMN2 splice enh – SMN2 splice variant enhancement | Potency, µM (titrated, usually from 46.1 µM), for inactives: at the top dose activity change, positive = activation, usual class: activators | HEK293 SMN2-luciferase splicing reporter, luminescence, 30-36 h | 210,000 compounds, 2.8% hits | AID 1458; further: % of control where 0% means no effect; nearly all actives have a fitted effect of over 55% in size
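qHTS luciferase splicing reporter: luminescence rises when SMN2 exon 7 is included in transfected HEK293 cells. Compound exposure lasted 30-36 h at 37C, with 4.5 mM final sodium butyrate as control, followed by a ONE-Glo read.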
Rab9 promoter act – activators of Rab9 promoter; Huh7 Rab9 promoter-luciferase reporter, luminescence, 24 h; Potency, µM (top dose mostly 9.22 µM), for the others: at the highest dose activation, negative = inhibition, usual class: activators; 320,000 compounds, 2.8% hits; further: % of control where 0% means no effect; nearly all actives have a fitted effect of over 60% in size
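Cells were plated at 1500 per well in reduced-serum medium with 10% FBS and left 2 h. Compound in DMSO was then added for 24 h at 37 °C. Reporter signal was read by luminescence after 10 min with luciferase detection reagent.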
NPC1 prom act – NPC1 promoter activation | Huh7 NPC1 promoter luciferase reporter, 24 h | Potency, µM (series often up to 9.22 µM), inactives show top-dose activation, usual class: activators | 320,000 compounds, 2.4% hits | AID 485313; further: % of control where 0% means no effect; nearly all actives have a fitted effect of over 60% in size
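Readout is luciferase luminescence, reflecting NPC1 promoter activation in stably transfected Huh7 cells after 24 h compound exposure at 37 °C in reduced-serum medium with 10% FBS.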
ELG1 DNA repair – inhibitors of ELG1-dependent DNA repair in HEK293T cells; 330,000 compounds, 2.3% hits; HEK293T ELG1-luciferase reporter, luminescence, 16 h; DNA damage induced by 5-fluorouridine; Potency, µM (highest dose often 46.1 µM), for inactives: at the highest dose activity change, negative = inhibition, actives largely listed as inhibitors; AID 504467; further: on the % scale 0 is the no-effect control and ±100 the full control effect; nearly all actives have a fitted effect of over 55% in size
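5-Fluorouridine DNA damage + compound/DMSO, 2,000 cells/well, 16 h, 37 °C/5% CO2. ONE-Glo, 30 min RT, luminescence. Readout = decrease in reporter signal.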
FLuc modulator – firefly luciferase modulation, counter-screen for miR-21 project; purified FLuc, Km substrates, luminescence inhibition; 360,000 compounds, 6.9% hits; Potency, µM (titrated, usually from 57.5 µM), for inactives: top-dose activity change, negative = inhibition, hits mostly inhibitors; AID 588342;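 further: plate controls were vehicle for no effect and reference inhibitor for full effect; nearly all actives have a fitted effect of over 55% in size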
Target sequence (P08659 whole entry, looked up): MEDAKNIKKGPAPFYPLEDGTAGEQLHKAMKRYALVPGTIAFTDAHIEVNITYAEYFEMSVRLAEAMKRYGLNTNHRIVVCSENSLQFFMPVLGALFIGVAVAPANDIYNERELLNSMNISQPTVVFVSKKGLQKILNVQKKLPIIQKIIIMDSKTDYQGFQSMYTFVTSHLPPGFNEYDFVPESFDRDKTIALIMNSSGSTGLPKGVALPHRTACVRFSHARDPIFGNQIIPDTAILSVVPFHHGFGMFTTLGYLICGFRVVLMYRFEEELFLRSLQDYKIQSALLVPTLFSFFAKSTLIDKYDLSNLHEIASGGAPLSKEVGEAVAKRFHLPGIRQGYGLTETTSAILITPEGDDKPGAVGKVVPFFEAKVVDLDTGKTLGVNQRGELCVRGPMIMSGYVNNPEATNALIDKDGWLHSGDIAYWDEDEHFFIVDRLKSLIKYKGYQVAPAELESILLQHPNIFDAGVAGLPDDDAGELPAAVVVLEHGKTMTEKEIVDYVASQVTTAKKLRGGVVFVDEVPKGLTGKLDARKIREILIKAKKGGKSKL
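Biochemical qHTS of compounds, final roughly 60 µM downward over six points, against 10 nM purified firefly luciferase using Km concentrations of substrates (10 uM D-luciferin, 10 uM ATP) in Tris acetate pH 7.5 buffer; luminescence output.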
Starred values were filed as active, the others as inactive; ? = inconclusive; . = no result shown. Only some compounds are listed: those with a hit (about 9.3% of all), similar ones and a draw of the others. The call rests on the fitted dose curve; in most records, active means well fitted curve in the direction sought with a large enough effect; inconclusive means small, poorly fitted or top-dose-only effect, or another doubt; inactive means no such curve, though single readings can be large; an effect the other way counts as inactive or inconclusive. Potency means the concentration at half of the fitted maximal effect.

SMILES | ELG1 genotox | SMN2 splice enh | Rab9 promoter act | NPC1 prom act | ELG1 DNA repair | FLuc modulator
CCc1ccc(NC(=S)Nc2cccc(OC)c2)cc1 | 6.0% | 6.9% | 2.4% | -6.7% | ? | 21.3µM*
COc1ccc(-c2cc(CCC(=O)N3CCN(c4cc(C)ccc4C)CC3)on2)cc1 | -2.2% | . | . | . | ? | .
CCn1cc(C(=O)N2CCCC2)c(=O)c2cc(S(=O)(=O)N3CC(C)CC(C)C3)ccc21 (configuration not stated) | 0.3% | . | -4.3% | 1.2% | 1.1% | 0.0%
O=C(NC1CCSc2ccccc21)c1ccccc1Br (configuration not stated) | -3.6% | . | 29.2% | ? | ? | 16.9µM*
CCOC(=O)C1CCN(c2c(NCCN(CC)c3ccccc3)c(=O)c2=O)CC1 | 0.0% | . | -0.7% | -4.3% | -7.3% | 0.1%
CC(=O)c1ccc(N2CCN(C(=O)c3cc(-c4ccncc4)nc4ccc(Cl)cc34)CC2)cc1 | -11.3% | . | 2.5% | 13.4% | ? | ?
Cc1occc1C(=O)N/N=C/C(Br)=C\c1ccccc1 | ? | . | 0.891µM* | 2.51µM* | ? | 2.13µM*
O=C(N/N=C/c1ccc(OC2CSC2)cc1)c1ccccc1 | ? | 21.2% | 2.24µM* | 3.16µM* | ? | 2.39µM*
CC1=C(CC(=O)O)c2cc(F)ccc2C1=Cc1ccc(S(C)(=O)=O)cc1 | 2.8% | . | 0.5% | 0.7% | 22.2% | 2.3%
O=C(O)c1ccc(NC(=O)c2cccc(S(=O)(=O)Nc3ccc(C(=O)O)cc3)c2)cc1 | -6.1% | . | -1.7% | 1.1% | 3.5% | ?
Cc1c(C(=O)Nc2ccc(Cl)cc2)c2ccccn2c1CCc1ccncc1 | 2.8% | -2.9% | ? | ? | ? | 3.01µM*
Nc1cc(=O)nc(SCC(=O)N2CCN(c3ccccc3)CC2)n1-c1ccc(F)cc1 | 1.0% | . | -1.4% | 2.1% | 0.9% | 1.1%
CCOc1cc(NC(=S)Nc2cccc(OC)c2)c(OCC)cc1NC(=O)C1CC1 | -7.5% | 20.1% | 1.8% | -2.1% | ? | 15.1µM*
O=C(N/N=C/c1ccccc1OCc1ccccc1)c1cccs1 | 13.5% | 25.9% | -4.1% | 8.7% | 4.1% | 4.26µM*
COc1ccc2c(c1)OC/C(=C\c1ccc(OC)c(O)c1)C2=O | . | -25.9% | . | . | . | .
COc1cccc(-c2nn(-c3ccc(C)cc3)cc2C(=O)N(C)CC(=O)Nc2cccc(F)c2)c1 | -12.9% | . | -6.9% | -3.3% | 13µM* | 8.49µM*
CCn1c2ccccc2c2nc3cc(OC)c(OC)cc3nc21 | -1.8% | . | 14.8% | -2.0% | ? | 8.49µM*
COc1ccc(/C=N/NC(=O)c2ccc(COc3ccccc3Cl)o2)cc1 | 12.7% | 14.1% | 16.8% | 17.7% | ? | 2.69µM*
COC(=O)[C@@H](NC(=O)O[C@@H]1C(=O)c2cc(OC)ccc2O[C@H]1c1ccc(OC)c(Br)c1)C(C)C | . | 12.2% | . | . | . | .
CCOC(=O)c1c(NC(=O)c2cc3ccccc3c(=O)o2)sc2c1CCC(C(C)(C)C)C2 (configuration not stated) | . | -3.7% | . | . | . | 16.9µM*
Cc1ccc(-c2nc3nc4ccccc4nc3n2Cc2ccco2)cc1 | 2.91µM* | 8.91µM* | 12.0% | 3.7% | ? | 10.7µM*
CCn1cc(Br)c(C(=O)Nc2ccc(F)cc2F)n1 | 12.3% | . | ? | ? | ? | ?
O=C(Nc1ccc(C(F)(F)F)cc1)c1ccc2ncsc2c1 | ? | . | 3.55µM* | 3.55µM* | ? | 13.5µM*
CC1=C(C)C(OCCBr)N(c2cc(O)c(Cl)cc2F)C1=O (configuration not stated) | -9.4% | . | -5.3% | -1.3% | -7.2% | -1.4%
O=C(NC(=S)Nc1cccnc1Cl)c1ccco1 | 8.4% | 14.6% | ? | 21.9% | ? | 15.1µM*
SMILES | ELG1 genotox | SMN2 splice enh | Rab9 promoter act | NPC1 prom act | ELG1 DNA repair | FLuc modulator
CC1=NN(c2ccccc2)C(=O)/C1=C/C=C/c1ccccc1 | -12.1% | 17.2% | 2.6% | 8.2% | 20.6µM* | ?
COc1ccccc1NC(=O)c1oc2ccccc2c1NC(=O)C1CC1 | -1.9% | . | 1.0% | 3.0% | 2.7% | -16.0%
CCCOc1ccc(C(=O)CCC(=O)OCC(=O)N2CC(=O)Nc3ccccc32)cc1 | -0.6% | -1.8% | -6.6% | -2.4% | 17.9% | 16.9µM*
CCOc1ccc(/C=N/NC(=O)c2ccc(Cn3cc(Br)cn3)o2)cc1 | 16.6% | 6.6% | 2.0% | 4.1% | ? | 6.75µM*
Cc1cc(=O)[nH]c(N/N=C/C=C/c2ccccc2)n1 | -0.9% | -8.5% | -1.1% | -0.4% | 2.1% | -10.0%
COCCCn1c(SCC(=O)Nc2ccccc2F)nnc1-c1ccoc1C | -5.6% | . | 3.7% | -3.4% | 0.3% | -0.1%
COc1ccc(-c2cc(=Nc3ccc(C(=O)O)cc3)c3cc(C)ccc3o2)cc1 | ? | 17.8µM* | ? | ? | ? | 9.53µM*
Cn1c(N)c(C(=O)COC(=O)CCOc2ccc(C(C)(C)C)cc2)c(=O)n(C)c1=O | 3.9% | 8.7% | 8.0% | -3.4% | 11.3% | 21.3µM*
COC(=O)c1sccc1S(=O)(=O)N1CCN(c2cccc(C)c2C)CC1 | . | . | . | . | . | -8.5%
CC(C)c1ccc(-c2csc(NC(=O)c3cccs3)c2C(=O)O)cc1 | -12.3% | . | 1.6% | 19.9% | ? | 16.9µM*
Cc1ccc(NC(=O)c2ccc3snnc3c2)cc1 | 3.7% | . | 12.5% | -1.8% | -4.6% | -3.2%
CC(=O)N1CCN(Cc2nc3cc(NC(=O)Nc4ccccc4)ccc3n2C)CC1 | 6.4% | 5.5% | -1.5% | 4.9% | ? | ?
COc1ccc(C(=O)C2CCCN(C3Cc4ccccc4C3)C2)c(OC)c1 (configuration not stated) | 24.3% | . | ? | 29.7% | ? | 26.9µM*
O=C(Nc1ccc(O)cc1)c1c(O)c2c([nH]c1=O)CCCC2 | ? | 11.2µM* | 0.562µM* | 1.26µM* | ? | 6.01µM*
NS(=O)(=O)c1ccc(NC(=O)Cc2c(F)cccc2Cl)cc1 | 0.4% | -6.7% | -3.8% | 1.1% | 4.1% | 4.6%
COc1ccc(S(=O)(=O)NC2CCCCC2)cc1F | 6.1% | . | 0.0% | 3.2% | 6.0% | -2.6%
CCc1nnc(NS(=O)(=O)c2ccc(NS(=O)(=O)c3ccc(NC(C)=O)cc3)cc2)s1 | -2.0% | -8.0% | -1.8% | -3.8% | 10.0% | 0.8%
O=C(NCCc1c[nH]c2ccccc12)c1ccco1 | 5.2% | . | 3.7% | 0.3% | ? | -18.9%
Cc1nn(C)c(C(=O)N/N=C/c2cccnc2)c1Br | 3.3% | . | 9.9% | -0.5% | 26.3% | -3.0%
Cc1c(C(=O)Nc2ccc(S(=O)(=O)Nc3ncccn3)cc2)oc2ccc(Cl)cc12 | 7.4% | . | -6.8% | -2.9% | 0.2% | -16.3%
CSCCC(NC(=O)c1ccccc1Br)C(=O)N1CCCCCCC1 (configuration not stated) | 4.4% | . | -5.8% | 0.1% | 13.4% | 2.4%
CCn1c(/C=C/c2ccc(O)cc2)nc2ccccc2c1=O | -11.4% | . | 3.3% | -0.1% | ? | -17.6%
O=C(N/N=C\c1cn[nH]c1-c1ccccc1)c1cccnc1 | -1.6% | -12.9% | -5.6% | -2.8% | 2.1% | ?
COc1ccc(C(N)=O)c(OCC(=O)Nc2cc(C)on2)c1 | -0.3% | . | -2.5% | 0.6% | 19.2% | 9.0%
COc1ccccc1-c1cc(C(=O)Nc2cccnc2)no1 | 18.4µM* | 26.7% | 25.1% | ? | ? | 6.75µM*
